Only some compounds are listed: those with a hit (about 1.7% of all), similar ones and a draw of the others.
eIF4E-4G inh – inhibitors of eIF4E and eIF4G interaction in translation initiation | P63073+Q04637 | AID 782 | TR-FRET eIF4E-eIF4GI(517-606) binding, 2 h | inhibition, % at 21.7 µM | 220,000 compounds, 0.37% hits;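 active = inhibition above about 30%, limit read from the data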;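 note: 0% = full FRET control wells and 100% = background wells lacking eIF4GI fragment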
PABP polyA inh – blocks human PABP binding to poly(A) RNA | 290,000 compounds, 1% hits | AID 2014 | P11940 | calls only at 35 µM | fluorescence polarization;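 note: calls also rest on retests at 20 µM and on dose response follow-up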
PABP1 MLLE inh – inhibitors of microRNA-mediated deadenylation, human PABP1 MLLE binding; GST-MLLE / FITC-PAM2 fluorescence polarization; inhibition, % at 20 µM; 360,000 compounds, 0.36% hits; in the data active = inhibition above about 35%, passing the limit was not always enough;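 note: plate controls were DMSO wells with GST-MLLE for no effect and wells lacking GST-MLLE protein for full effect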
eIF4H FP inh – inhibitors of RNA binding by human eIF4H; inhibition, % at 35 µM; Q15056; eIF4H fluorescence polarization binding assay; 290,000 compounds, 0.94% hits;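 note: calls also rest on retests at 20 µM and on dose response follow-up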
EBV gp42 inh – blocks Epstein-Barr virus glycoprotein 42 binding; Q1HVG2; 220,000 compounds, 0.42% hits; AID 1085; inhibition, % (tested at 21.74 µM); Fluorescence polarization binding assay, mP read-out; in the data active = inhibition above about 50%
Target sequence (Q1HVG2 whole entry, looked up): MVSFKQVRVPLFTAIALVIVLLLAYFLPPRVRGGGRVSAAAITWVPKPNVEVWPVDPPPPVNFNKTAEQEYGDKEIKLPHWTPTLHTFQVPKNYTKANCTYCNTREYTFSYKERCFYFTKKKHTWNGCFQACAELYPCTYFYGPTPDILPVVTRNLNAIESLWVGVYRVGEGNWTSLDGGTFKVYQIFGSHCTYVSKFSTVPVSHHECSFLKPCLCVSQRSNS
* marks the source's active call; other numbers are inactive results; i = inactive; ? = inconclusive; / = no result shown; + = active, no number; [ ] = dose if it differs, or a comment. Unless noted, the rule behind the calls is not given here.

SMILES	eIF4E-4G inh	PABP polyA inh	PABP1 MLLE inh	eIF4H FP inh	EBV gp42 inh
CCn1c(C)nc2cc(C(=O)N/N=C/c3cccc(OC)c3O)ccc21	-7	i	5	-5	2
C[C@H](OC(=O)NCc1ccc(C(F)(F)F)cc1)[C@@H]1O[C@@]2(C)CCC[C@@H]1O2	/	/	-12	/	/
CCOC(=O)c1nc(Nc2ccc(C)cc2)c2ccccc2n1	1	i	60*	13	3
NC(=S)n1[nH]c(-c2ccc([N+](=O)[O-])cc2)c(N=Nc2cccc([N+](=O)[O-])c2)c1=O	13	/	42*	/	100*
CCC(C)(C)C1CCC2(CC1)NC(=O)N(CC(=O)N(C)Cc1ccc3c(c1)OCCO3)C2=O (configuration not stated)	/	/	-3	/	/
O=C(O)c1ccc(N=Nc2c(O)ccc3ncccc23)cc1	/	+	-3	90*	/
Cc1nc(C)c(C(=O)Nc2ncc([N+](=O)[O-])s2)o1	14	+	12	54	5
COc1ccc(/C=C2/N=C(c3cccs3)OC2=O)cc1OC(C)C	-3	i	-30	6	107*
CCCCSc1nc2c(cc1C#N)CCC2	5	i	16	-1	-11
CC(Sc1ncccn1)C(=O)NC1(C#N)CCCCC1 (configuration not stated)	/	/	13	/	/
O=C1C=C(N(CCO)Cc2ccccc2)c2ccccc2C1=O	-1	i	7	0	-14
O=C(Nc1ccc(Cl)c(Cl)c1)c1ccccc1	/	/	-3	/	/
Cc1ccnc(NS(=O)(=O)c2ccc(NC(=O)Cc3ccc(Br)cc3)cc2)n1	/	i	-18	0	/
CC(C)(C)[C@@H]1COC(=O)[C@H](Cc2ccc(F)cc2)CC/C=C\C[C@@H](CC(=O)NCCO)C(=O)N1	/	/	-3	/	/
COc1ccc([C@H]2CN(CCc3ccccc3)C(=O)[C@@H]2CC(=O)Nc2ccccc2)cc1	/	/	5	/	/
O=C(CN1C(=O)c2ccccc2S1(=O)=O)Nc1ccc([N+](=O)[O-])cc1	/	/	-9	/	/
COc1cc(C(=O)NNC(=O)C2CC=CCC2C(=O)O)cc(OC)c1OC (configuration not stated)	30*[fluorescence artefact?]	i	12	-7	-7
O=C(NCc1ccco1)c1cc2ccc(O)cc2oc1=O	/	+	-7	?	11
COc1ccc(NC(=O)CSc2ccc([N+](=O)[O-])cc2)cc1S(=O)(=O)N1CCOCC1	/	/	41*	/	/
Cc1ccccc1NC(=S)NNc1ncc(C(F)(F)F)cc1Cl	-1	i	9	-6	-8
CCN1C(=O)/C(=C/C2=Cc3ccccc3OC2C)SC1=S (configuration not stated)	-7	?	-124	?	52*
CCOc1ccc(S(=O)(=O)N2CCC(C(=O)NCc3ccco3)CC2)cc1C	/	i	14	-12	/
Cc1[nH]nc(SCC(=O)NCc2ccc(Cl)cc2)c1[N+](=O)[O-]	1	i	6	4	-13
CCOc1ccccc1NC(=O)CCNS(=O)(=O)c1cccc2nonc12	/	i	-6	-6	/
CCOC(=O)N1CCN(Cc2nc3cc(NC(=O)c4cccs4)ccc3n2CC)CC1	/	i	4	-12	/
SMILES	eIF4E-4G inh	PABP polyA inh	PABP1 MLLE inh	eIF4H FP inh	EBV gp42 inh
CC(C)(C)c1nnc(NC(=S)Nc2ccccc2)s1	-2	?	43*	?	-16
O=C(CCS(=O)(=O)c1ccc(Br)cc1)NCc1ccc(F)cc1	/	i	6	87*	/
O=C(O)c1ccccc1Nc1ccccc1C(=O)O	7	i	2	7	-12
COc1ccc(C(C)=O)cc1CSc1nc2cc(Cl)ccc2o1	-4	+	-12	65*	-8
COc1cccc(C(=O)NCc2ccc3[nH]c(C)cc3c2)c1	-3	i	38*	6	-5
Cc1[nH]c2ccccc2c1/C=N/n1cnnc1	1	i	6	-10	-13
COc1ccc(C2C(C(=O)c3ccco3)=C(O)C(=O)N2c2nnc(C)s2)cc1OC (configuration not stated)	/	?	44*	?	/
O=C(CCN1C(=O)C2C3C=CC(C3)C2C1=O)Nc1ccccn1 (configuration not stated)	47*	i	8	2	-5
CCCN1C[C@H](CSC)C[C@@H]2c3cccc4[nH]cc(c34)C[C@H]21	-6	+	20	100*	0
CC(=O)c1ccc(S(=O)(=O)N2Cc3ccccc3CC2C(=O)O)cc1 (configuration not stated)	1	+	1	99*	-2
CC(=O)Nc1cccc(NC(=O)NC2CC(=O)N(c3ccc4c(c3)OCCO4)C2)c1 (configuration not stated)	/	/	-9	/	/
Cc1ccc2nc3c(cc(S(=O)(=O)c4ccccc4)c(=N)n3Cc3ccco3)c(=O)n2c1	16	i	-11	70	20
Cc1nc(N)sc1-c1csc(N(C)c2ccc(O)cc2)n1	11	+	-9	92*	-6
COc1ccc(NC(=O)COC(=O)c2ccc([N+](=O)[O-])o2)cc1Cl	6	i	7	-3	0
CCCCn1c(NC(=S)Nc2ccccc2)nc2ccccc21	-5	i	40*	8	5
CC(=O)Nc1ccc(SCC(=O)NC(=O)c2ccccc2Br)cc1	/	/	44*	/	/
COc1ccc(S(=O)(=O)Nc2c(NC3CCCCC3)c3ccccc3oc2=O)cc1	/	i	-1	3	/
Cc1ccc2c(c1)N(CC(=O)NCCc1ccccc1)C(=O)c1cccnc1O2	/	i	-8	-17	/
COc1ccc(C(=O)CCC(=O)N2CCN(c3cc(C)ccc3C)CC2)cc1	/	i	-10	-21	/
COc1ccccc1N(C)S(=O)(=O)c1ccc(C(=O)Nc2cccc(S(=O)(=O)N3CCOCC3)c2)cc1	/	/	-10	/	/
CCN1C(=O)/C(=C2/Sc3ccccc3N2CC)SC1=S	/	i	9	45	/
CC1(C)CC2=C(CO1)C(=S)NC(c1ccccc1)N2CC1CCCO1 (configuration not stated)	95*	i	42*	4	-6
Cc1ccc(NC(=O)CN2C(=O)S/C(=C/c3ccncc3)C2=O)cc1	/	i	48*	5	/
Cc1ccnc(NC(=O)CCC(=O)N(CC(=O)NC(C)(C)C)c2ccc(F)c(Cl)c2)c1	0	i	7	-10	-3
Cc1cc(C)n(-c2ccc(C)c(Cl)c2)n1	13	i	8	-1	-13
C[C@H](CO)N1C[C@H](C)[C@@H](CN(C)S(=O)(=O)c2ccc(-c3ccccc3)cc2)OCc2cn(nn2)CCCC1=O	/	/	-3	/	/
O=[N+]([O-])C1C(c2ccccc2)C12c1ccccc1-c1ccccc12 (configuration not stated)	/	/	16	/	/

Source: PubChem
